Reference: PubChem BioAssay (NCI)
Compounds without any hit were thinned out: in the full panel of roughly 79,000, 15% have a hit. A number with no mark means an inactive call. Activity calls are given as the source filed them. Cut-off read from the data, not from the text of the source: active = growth inhibition above about 70%; inactive = the rest.

Key:
[1] = NCI Yeast Anticancer Drug Screen. Data for the rad50 strain (AID 155);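 note: 0% = growth of vehicle-only cultures of the same strain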; conditions: S. cerevisiae rad50 strain growth inhibition; at 50.0 µM; stronger effect = higher value
Method in brief: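 Vehicle-treated cultures provide the reference for the growth inhibition reported for compound-exposed, repair-deficient yeast.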

[2] = NCI Yeast Anticancer Drug Screen. Data for the mec2-1 strain (AID 157); conditions: S. cerevisiae mec2-1 strain, at 50.0 µM, stronger effect = higher value
Method in brief: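 Yeast mec2-1 mutant treated with compound. Readout: growth inhibition vs vehicle controls.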

[3] = NCI Yeast Anticancer Drug Screen. Data for the sgs1 mgt1 strain (AID 161);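 note: 0% = growth of cultures given vehicle only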; conditions: S. cerevisiae sgs1 mgt1 strain, at 50.0 µM, stronger effect = higher value
Method in brief: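 Inhibition of yeast growth, normalised to vehicle-treated controls, is reported for a strain bearing genetic alterations in DNA damage repair.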

[4] = NCI Yeast Anticancer Drug Screen. Data for the cln2 rad14 strain (AID 165);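 note: 0% = growth equal to vehicle treated cultures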; conditions: S. cerevisiae cln2 rad14 strain, at 50.0 µM, stronger effect = higher value
Method in brief: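 cln2 rad14 yeast strain; compound exposure; growth inhibition read vs vehicle controls.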

[5] = NCI Yeast Anticancer Drug Screen. Data for the bub3 strain (AID 167); conditions: S. cerevisiae bub3 mutant strain, at 50.0 µM, stronger effect = higher value
Method in brief: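 Mutant yeast screening strain plus compound; vehicle-treated cultures serve as the 0% inhibition reference.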

[6] = NCI Yeast Anticancer Drug Screen. Data for the mlh1 rad18 strain (AID 175); conditions: S. cerevisiae mlh1 rad18 strain growth inhibition; at 50.0 µM; stronger effect = higher value
Method in brief: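 Yeast w/ defined DNA-repair lesions; compound exposure; growth vs vehicle controls → % inhibition.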

CC(C)(c1ccc([N+](=O)[O-])cc1)[N+](=O)[O-]
growth inhibition [1]: 11.1%
growth inhibition [2]: 10.3%
growth inhibition [3]: 1.6%
growth inhibition [4]: -7.4%
growth inhibition [5]: -11.8%
growth inhibition [6]: -4.55%

CCOC(=O)CC/C(C)=N/NC(=O)c1ccc[n+](C)c1
growth inhibition [1]: -11.8%
growth inhibition [2]: -3.65%
growth inhibition [3]: -1.95%
growth inhibition [4]: -29%
growth inhibition [5]: -3.05%
growth inhibition [6]: 2.65%

CC(C)=CCC/C(C)=C/Cn1c(=O)cc[nH]c1=O
growth inhibition [1]: 10.7%
growth inhibition [2]: -6.9%
growth inhibition [3]: -15.8%
growth inhibition [4]: -107%
growth inhibition [5]: 2.15%
growth inhibition [6]: -0.1%

CC(C)C(=O)CC1(O)C(=O)Nc2ccc([N+](=O)[O-])cc21 (stereo unspecified)
growth inhibition [1]: -9.95%
growth inhibition [2]: -0.2%
growth inhibition [3]: -7.75%
growth inhibition [4]: -34.9%
growth inhibition [5]: 4.15%
growth inhibition [6]: 2.5%

NC(=O)C(CCc1ccccc1)(CCc1ccccc1)c1ccc2ccccc2c1
growth inhibition [1]: 19.5%
growth inhibition [2]: 11.2%
growth inhibition [3]: -2.85%
growth inhibition [4]: 6.6%
growth inhibition [5]: 29.8%
growth inhibition [6]: 46%

COc1cc2nncc(SCc3ccc(Cl)cc3)c2cc1OC
growth inhibition [1]: -1%
growth inhibition [2]: 4.2%
growth inhibition [3]: -0.55%
growth inhibition [4]: -11%
growth inhibition [5]: 15.5%
growth inhibition [6]: 4.05%

CCCCc1c2c([n+]([O-])c3c1CCCC3)CCCC2
growth inhibition [1]: 29.4%
growth inhibition [2]: 30.3%
growth inhibition [3]: 54.1%
growth inhibition [4]: -11.2%
growth inhibition [5]: 17.2%
growth inhibition [6]: 20.1%

Cc1c(C(C)c2[nH]c3ccccc3c2C)[nH]c2ccccc12
growth inhibition [1]: 8.1%
growth inhibition [2]: 0.45%
growth inhibition [3]: -11.6%
growth inhibition [4]: 4.45%
growth inhibition [5]: 17.4%
growth inhibition [6]: -13.6%

CC(C(=O)O)C(C)(O)C(C)(C)C (stereo unspecified)
growth inhibition [1]: -3.9%
growth inhibition [2]: 1.05%
growth inhibition [3]: -5.25%
growth inhibition [4]: -37.4%
growth inhibition [5]: 12.2%
growth inhibition [6]: -6.95%

CCCCCCCC/C=C\CCCCCCCC(=O)NCCN1CCCCC1
growth inhibition [1]: 99% (active)
growth inhibition [2]: 99.5% (active)
growth inhibition [3]: 99.6% (active)
growth inhibition [4]: 97.8% (active)
growth inhibition [5]: 99% (active)
growth inhibition [6]: 99.2% (active)

C(=N/n1nnc(-c2ccccc2)n1)/c1ccccc1
growth inhibition [1]: -2.4%
growth inhibition [2]: -10.1%
growth inhibition [3]: -3%
growth inhibition [4]: -44.1%
growth inhibition [5]: -5.3%
growth inhibition [6]: -6.05%

NC(=O)C(O)C(O)CO (stereo unspecified)
growth inhibition [1]: -8.8%
growth inhibition [2]: -9.35%
growth inhibition [3]: -15.2%
growth inhibition [4]: 7.2%
growth inhibition [5]: -8.8%
growth inhibition [6]: -5.25%

CC(N)(CCBr)C(=O)O (stereo unspecified)
growth inhibition [1]: 3.85%
growth inhibition [2]: 5.2%
growth inhibition [3]: -0.05%
growth inhibition [4]: -4.75%
growth inhibition [5]: -5.95%
growth inhibition [6]: -17.4%

Nc1nnc2nc(CC(=O)c3ccccn3)/c(=C/C(=O)c3ccccn3)n12
growth inhibition [1]: -7.3%
growth inhibition [2]: -13.7%
growth inhibition [3]: -2.8%
growth inhibition [4]: -43.3%
growth inhibition [5]: -26.9%
growth inhibition [6]: -23.1%

N#Cc1c(-c2ccccc2)cc(-c2ccccc2)[nH]c1=O
growth inhibition [1]: 18.6%
growth inhibition [2]: 7.4%
growth inhibition [3]: 16.4%
growth inhibition [4]: 11.7%
growth inhibition [5]: 3.5%
growth inhibition [6]: 22.9%

CC(C)OCCCNc1ncnc2c1cnn2-c1ccc(Cl)cc1
growth inhibition [1]: 3.55%
growth inhibition [2]: -9.15%
growth inhibition [3]: 3.55%
growth inhibition [4]: -11.8%
growth inhibition [5]: -13.6%
growth inhibition [6]: -4.9%

Cc1ccc(-c2nnc(-c3cccc4ccccc34)o2)cc1
growth inhibition [1]: 1.85%
growth inhibition [2]: -31.9%
growth inhibition [3]: 0.75%
growth inhibition [4]: 4.1%
growth inhibition [5]: -44.1%
growth inhibition [6]: -8.05%

CC(C)C(O)C(C)(C)CO (stereo unspecified)
growth inhibition [1]: 10.7%
growth inhibition [2]: -15.2%
growth inhibition [3]: 4.75%
growth inhibition [4]: 2.3%
growth inhibition [5]: 11.1%
growth inhibition [6]: 32.6%

O=C1CC(C2OCOC3COCOC32)CC(=O)N1 (stereo unspecified)
growth inhibition [1]: 4.15%
growth inhibition [2]: -5.1%
growth inhibition [3]: -7.15%
growth inhibition [4]: 2.3%
growth inhibition [5]: -12.8%
growth inhibition [6]: -1.65%

CCOC(=O)c1ccc(NC(=O)c2cccc(Cl)c2)cc1
growth inhibition [1]: 0.1%
growth inhibition [2]: -6.85%
growth inhibition [3]: -4.25%
growth inhibition [4]: -5.45%
growth inhibition [5]: 9.5%
growth inhibition [6]: 1.25%

Cc1ccc(S(=O)(=O)Nn2c(O)c(C#N)c(-c3ccc(N(C)C)cc3)c(C#N)c2=O)cc1
growth inhibition [1]: -6.7%
growth inhibition [2]: -20.1%
growth inhibition [3]: -44.5%
growth inhibition [4]: 1.7%
growth inhibition [5]: -19.1%
growth inhibition [6]: -20.9%

c1ccc2c(c1)ccc1c3ccccc3ccc21
growth inhibition [1]: 14.5%
growth inhibition [2]: 10.9%
growth inhibition [3]: 13.6%
growth inhibition [4]: 25.6%
growth inhibition [5]: 24.4%
growth inhibition [6]: 17.6%

N#Cc1ccc(OCCCOc2ccc(C#N)cc2)cc1
growth inhibition [1]: 8.15%
growth inhibition [2]: 12.2%
growth inhibition [3]: 9.65%
growth inhibition [4]: 5.3%
growth inhibition [5]: 46.2%
growth inhibition [6]: -4.15%

C[N+]1=C2[B-](C(C)(C)C)=[N+](C(C)(C)C)[B-]2(C(C)(C)C)[N+](C)=C2[B-](C(C)(C)C)=[N+](C(C)(C)C)[B-]21C(C)(C)C (stereo unspecified)
growth inhibition [1]: 2.65%
growth inhibition [2]: 0%
growth inhibition [3]: 9.35%
growth inhibition [4]: -8.35%
growth inhibition [5]: -4.1%
growth inhibition [6]: -9.85%

COc1cccc(CN(CC(=O)O)S(=O)(=O)c2ccc(C)cc2)c1
growth inhibition [1]: -6.2%
growth inhibition [2]: 11.3%
growth inhibition [3]: -1%
growth inhibition [4]: -46.6%
growth inhibition [5]: -23.6%
growth inhibition [6]: 6.85%

Cc1nc2ccccc2nc1CC(O)(c1ccccc1)c1cccc2ccccc12 (stereo unspecified)
growth inhibition [1]: 55.8%
growth inhibition [2]: 18.9%
growth inhibition [3]: 37.4%
growth inhibition [4]: 26.9%
growth inhibition [5]: 13.2%
growth inhibition [6]: 38.4%

CCOC(=O)NC(=O)c1cn(CCCOC(=O)CCCCCCCCCCC(=O)OCCCn2cc(C(=O)NC(=O)OCC)c(=O)n(C)c2=O)c(=O)n(C)c1=O
growth inhibition [1]: -22.3%
growth inhibition [2]: 8.3%
growth inhibition [3]: -24.6%
growth inhibition [4]: 15.3%
growth inhibition [5]: -2.35%
growth inhibition [6]: -19.4%

O=C(CC(c1ccccc1)C1CCCC1=O)c1ccccc1 (stereo unspecified)
growth inhibition [1]: 11.1%
growth inhibition [2]: 1.65%
growth inhibition [3]: 17.6%
growth inhibition [4]: -21.3%
growth inhibition [5]: 6.1%
growth inhibition [6]: 17.1%

CC1CCC23C1CC(CC(=O)C2(C)O)C3(C)C (stereo unspecified)
growth inhibition [1]: 4.75%
growth inhibition [2]: 6%
growth inhibition [3]: 5.2%
growth inhibition [4]: -49.4%
growth inhibition [5]: -21.1%
growth inhibition [6]: 5.05%

Cc1cc(S(=O)(=O)O)c(NC(=O)C(=O)C2C=CCS2(=O)=O)cc1Cl (stereo unspecified)
growth inhibition [1]: -5.2%
growth inhibition [2]: -20.8%
growth inhibition [3]: -8.65%
growth inhibition [4]: 1.8%
growth inhibition [5]: -8.15%
growth inhibition [6]: -8.85%

N#CCC(=O)N/N=C1\C(=O)N(c2ccc(Cl)cc2)C(=O)C(=O)C1c1nc2ccccc2o1 (stereo unspecified)
growth inhibition [1]: 22.4%
growth inhibition [2]: -11.8%
growth inhibition [3]: 0.4%
growth inhibition [4]: 16.5%
growth inhibition [5]: 1.35%
growth inhibition [6]: 8.45%

Cc1cnccc1P(=O)(O)O
growth inhibition [1]: 13.7%
growth inhibition [2]: -4.8%
growth inhibition [3]: 6.7%
growth inhibition [4]: -21.7%
growth inhibition [5]: -3.55%
growth inhibition [6]: 5.65%

COC(=O)C1C(=O)CC2CCCCC21 (stereo unspecified)
growth inhibition [1]: 2.75%
growth inhibition [2]: -19.6%
growth inhibition [3]: -13.9%
growth inhibition [4]: 20.6%
growth inhibition [5]: -22.3%
growth inhibition [6]: 16.8%

CC(C)S1=C2C(=O)CC(C)(C)CC2=Nc2ccccc21 (stereo unspecified)
growth inhibition [1]: 7.65%
growth inhibition [2]: -0.65%
growth inhibition [3]: 2.95%
growth inhibition [4]: -1.45%
growth inhibition [5]: 15.8%
growth inhibition [6]: -27.9%

O=C(CCl)Nc1ccc(O)c2ccccc12
growth inhibition [1]: 14.8%
growth inhibition [2]: 4.65%
growth inhibition [3]: 7.45%
growth inhibition [4]: 9.95%
growth inhibition [5]: 5.85%
growth inhibition [6]: 36.8%

O=C(Nc1ccccc1O)c1ccc([N+](=O)[O-])cc1
growth inhibition [1]: 2.2%
growth inhibition [2]: 34.4%
growth inhibition [3]: -4.4%
growth inhibition [4]: -15.6%
growth inhibition [5]: 20.4%
growth inhibition [6]: 19.1%

CCc1ccccc1NC(=O)COc1ccc(Cl)cc1
growth inhibition [1]: 5.7%
growth inhibition [2]: 29.2%
growth inhibition [3]: 18.8%
growth inhibition [4]: 0.45%
growth inhibition [5]: 34.2%
growth inhibition [6]: 1.1%

O=C(Cl)c1ccc2c(c1)C(=O)OC2=O
growth inhibition [1]: 22.5%
growth inhibition [2]: -8.9%
growth inhibition [3]: -11.2%
growth inhibition [4]: 5.4%
growth inhibition [5]: 9.55%
growth inhibition [6]: -10.4%

CC(=O)OCC1OCOC2C(COC(C)=O)OCOC12 (stereo unspecified)
growth inhibition [1]: 3.55%
growth inhibition [2]: 2.6%
growth inhibition [3]: -8.15%
growth inhibition [4]: -24.4%
growth inhibition [5]: 3.85%
growth inhibition [6]: -8.5%

COc1ccc(Cc2ccc3c(c2)OCO3)cc1C
growth inhibition [1]: -12.1%
growth inhibition [2]: -14.2%
growth inhibition [3]: 9.7%
growth inhibition [4]: -9.55%
growth inhibition [5]: 6.45%
growth inhibition [6]: -3.95%

C/C(Cc1ccccc1)=N\NC(N)=S
growth inhibition [1]: 13.3%
growth inhibition [2]: 1.15%
growth inhibition [3]: 27.6%
growth inhibition [4]: -12.7%
growth inhibition [5]: 8.5%
growth inhibition [6]: 29.5%
